# Measurements taken from ChEMBL document CHEMBL3988442, “University of Dundee, Small-Polar-MMV Screening Library” (2021).
# For some assays here: Measured potencies and affinities stand elsewhere.
# Legend:
# Set-up in all cases: scale not given: direction of the effect not stated beside the values
# [1] = biological target: Protein translocase subunit SecA (Escherichia coli (strain K12)) (UniProt P10408); test: Assay to Identify E. coli SecA ATPase Inhibitors; assay type: functional; conditions: 30 µM
# Protein translocase subunit SecA (Escherichia coli (strain K12)), sequence (P10408 whole entry): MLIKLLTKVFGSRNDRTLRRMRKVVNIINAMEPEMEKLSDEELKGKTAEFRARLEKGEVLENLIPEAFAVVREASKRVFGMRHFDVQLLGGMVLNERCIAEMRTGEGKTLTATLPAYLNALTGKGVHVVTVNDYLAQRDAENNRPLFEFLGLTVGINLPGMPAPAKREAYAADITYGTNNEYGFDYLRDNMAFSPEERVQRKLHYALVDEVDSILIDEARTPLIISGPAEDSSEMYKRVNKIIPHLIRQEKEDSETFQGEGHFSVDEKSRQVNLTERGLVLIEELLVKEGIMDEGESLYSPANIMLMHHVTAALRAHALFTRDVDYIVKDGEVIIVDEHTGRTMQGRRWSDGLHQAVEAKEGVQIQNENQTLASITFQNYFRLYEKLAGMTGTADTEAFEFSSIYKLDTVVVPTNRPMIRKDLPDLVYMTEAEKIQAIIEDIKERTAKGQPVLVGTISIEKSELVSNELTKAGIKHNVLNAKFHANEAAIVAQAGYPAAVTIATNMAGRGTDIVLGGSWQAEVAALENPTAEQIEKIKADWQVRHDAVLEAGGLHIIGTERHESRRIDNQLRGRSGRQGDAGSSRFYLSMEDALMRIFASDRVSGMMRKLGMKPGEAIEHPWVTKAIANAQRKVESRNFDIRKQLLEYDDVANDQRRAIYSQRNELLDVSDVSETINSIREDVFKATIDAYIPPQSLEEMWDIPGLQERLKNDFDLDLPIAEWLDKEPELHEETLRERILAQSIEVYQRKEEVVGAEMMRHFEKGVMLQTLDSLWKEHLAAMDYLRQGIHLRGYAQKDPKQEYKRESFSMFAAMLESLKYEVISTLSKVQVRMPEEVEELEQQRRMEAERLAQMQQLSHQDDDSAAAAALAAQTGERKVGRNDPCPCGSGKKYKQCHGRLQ
# [2] = biological target: T1, Ubiquitin-activating enzyme e1, putative (Leishmania donovani (strain BPK282A1)) (UniProt E9BSI1); test: Leishmania donovani Ubiquitin Activating Enzyme (LdE1); assay type: functional; conditions: 30 µM
# T1 sequence (whole entry): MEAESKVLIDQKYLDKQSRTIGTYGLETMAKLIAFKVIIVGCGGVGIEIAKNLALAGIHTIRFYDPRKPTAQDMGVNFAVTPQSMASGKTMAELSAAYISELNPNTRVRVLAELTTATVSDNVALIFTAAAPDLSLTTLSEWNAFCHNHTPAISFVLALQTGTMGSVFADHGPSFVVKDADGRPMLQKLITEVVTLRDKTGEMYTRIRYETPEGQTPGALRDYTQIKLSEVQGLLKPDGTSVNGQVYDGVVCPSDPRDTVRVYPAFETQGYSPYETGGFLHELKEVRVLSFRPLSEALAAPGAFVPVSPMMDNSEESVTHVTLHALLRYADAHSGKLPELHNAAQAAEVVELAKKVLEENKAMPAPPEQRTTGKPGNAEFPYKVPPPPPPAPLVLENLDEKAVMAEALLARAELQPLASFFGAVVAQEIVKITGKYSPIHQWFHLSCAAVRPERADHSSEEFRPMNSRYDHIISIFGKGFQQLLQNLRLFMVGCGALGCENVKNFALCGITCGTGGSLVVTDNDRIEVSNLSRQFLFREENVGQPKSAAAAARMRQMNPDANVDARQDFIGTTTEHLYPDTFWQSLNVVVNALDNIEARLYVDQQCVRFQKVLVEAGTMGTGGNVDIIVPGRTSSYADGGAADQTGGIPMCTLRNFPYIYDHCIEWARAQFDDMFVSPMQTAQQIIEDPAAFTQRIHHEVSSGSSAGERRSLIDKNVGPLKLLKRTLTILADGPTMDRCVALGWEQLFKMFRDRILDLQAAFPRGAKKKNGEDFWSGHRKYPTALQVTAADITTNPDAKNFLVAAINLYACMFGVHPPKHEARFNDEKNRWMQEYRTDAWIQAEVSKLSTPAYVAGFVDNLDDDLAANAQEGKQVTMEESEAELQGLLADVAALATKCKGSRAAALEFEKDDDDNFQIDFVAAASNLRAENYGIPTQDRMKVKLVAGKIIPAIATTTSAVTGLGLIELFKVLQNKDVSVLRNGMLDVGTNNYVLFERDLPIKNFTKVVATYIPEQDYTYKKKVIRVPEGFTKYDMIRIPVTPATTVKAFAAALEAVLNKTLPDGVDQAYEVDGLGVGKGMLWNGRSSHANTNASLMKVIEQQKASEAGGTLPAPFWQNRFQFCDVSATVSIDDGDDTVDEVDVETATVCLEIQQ
# [3] = biological target: AMP-activated protein kinase, AMPK (Homo sapiens) (UniProt P54646+O43741+P54619+Q9UGJ0+Q9Y478+Q13131+Q9UGI9); test: AMP-dependent Kinase enzyme assay. An in vitro enzyme assay that detects ADP turnover that is directly proportional to AMPK activity. This uses naive AMPK that is activated during the assay with MK-8722; assay type: functional; conditions: 30 µM
# [4] = biological target: Sialic acid-binding Ig-like lectin 9 (Homo sapiens) (UniProt Q9Y336); test: Hs-Siglec9 ALPHAscreen SOP 20170721; conditions: 10 µM
# Sialic acid-binding Ig-like lectin 9 (Homo sapiens), sequence (Q9Y336 whole entry): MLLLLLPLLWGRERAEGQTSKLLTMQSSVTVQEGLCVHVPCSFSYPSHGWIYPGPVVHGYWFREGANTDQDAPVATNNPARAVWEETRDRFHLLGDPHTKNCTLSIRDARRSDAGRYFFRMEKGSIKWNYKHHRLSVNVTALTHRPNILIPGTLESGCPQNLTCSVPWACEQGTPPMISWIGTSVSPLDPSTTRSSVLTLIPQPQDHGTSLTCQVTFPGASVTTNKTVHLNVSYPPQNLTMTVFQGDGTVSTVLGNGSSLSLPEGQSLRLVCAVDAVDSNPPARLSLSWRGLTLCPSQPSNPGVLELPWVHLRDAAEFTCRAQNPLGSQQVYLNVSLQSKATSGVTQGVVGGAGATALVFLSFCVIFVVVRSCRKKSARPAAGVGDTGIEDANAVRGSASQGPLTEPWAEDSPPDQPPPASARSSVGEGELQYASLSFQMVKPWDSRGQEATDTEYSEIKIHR
# Trypanosoma cruzi = test: Trypanosoma cruzi phosphomannomutase and mannose-1-phosphate guanylyltransferase assay; assay type: functional; conditions: 10 µM
# [5] = biological target: T2, Arginase-2, mitochondrial (Homo sapiens) (UniProt P78540); test: in vitro enzyme assay to detect the production of urea directly proportional to the activity of Arginase II; assay type: functional; conditions: 33.3 µM; note: in the data most compounds retested in dose-response had high values
# T2 sequence (whole entry): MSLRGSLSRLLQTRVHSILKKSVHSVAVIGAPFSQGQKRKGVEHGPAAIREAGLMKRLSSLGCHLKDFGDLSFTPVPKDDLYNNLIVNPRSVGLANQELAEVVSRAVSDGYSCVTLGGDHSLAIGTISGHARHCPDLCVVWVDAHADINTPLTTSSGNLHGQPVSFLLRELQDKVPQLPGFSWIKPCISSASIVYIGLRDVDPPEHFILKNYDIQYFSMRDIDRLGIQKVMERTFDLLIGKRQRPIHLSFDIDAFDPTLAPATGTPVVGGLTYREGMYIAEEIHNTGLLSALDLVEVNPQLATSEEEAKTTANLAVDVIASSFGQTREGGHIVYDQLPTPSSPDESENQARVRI
# [6] = biological target: T3, Proteasome subunit beta (Trypanosoma cruzi) (UniProt O96673); test: Trypanosoma cruzi proteasome chymotrypsin-like activity (TcProtChymo) assay.; note: in the data most compounds retested in dose-response had high values; assay type: functional; conditions: 9.37 µM
# T3 sequence (whole entry): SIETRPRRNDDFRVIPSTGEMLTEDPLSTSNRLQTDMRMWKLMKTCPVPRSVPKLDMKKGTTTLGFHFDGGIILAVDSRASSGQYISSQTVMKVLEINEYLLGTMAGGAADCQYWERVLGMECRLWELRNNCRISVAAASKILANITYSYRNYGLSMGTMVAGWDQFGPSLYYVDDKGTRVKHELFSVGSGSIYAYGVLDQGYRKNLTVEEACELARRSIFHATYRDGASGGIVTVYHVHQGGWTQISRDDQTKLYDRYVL
# Homo sapiens = species: Homo sapiens; test: To identify inhibition of the IFN signalling (Jak-Stat) pathway via expression of an eGFP reporter gene under the control of an IFN-stimulated response element (ISRE) containing MxA promoter.; assay type: functional; conditions: 30 µM
# [7] = biological target: T4, Tyrosyl-tRNA synthetase, putative (Trypanosoma cruzi (strain CL Brener)) (UniProt Q4DSP6); test: Trypanosoma cruzi tyrosyl tRNA synthetase (TcYRS) _High Tyrosine SOP; assay type: functional; conditions: 30 µM; note: in the data most compounds retested in dose-response had high values
# T4 sequence (whole entry): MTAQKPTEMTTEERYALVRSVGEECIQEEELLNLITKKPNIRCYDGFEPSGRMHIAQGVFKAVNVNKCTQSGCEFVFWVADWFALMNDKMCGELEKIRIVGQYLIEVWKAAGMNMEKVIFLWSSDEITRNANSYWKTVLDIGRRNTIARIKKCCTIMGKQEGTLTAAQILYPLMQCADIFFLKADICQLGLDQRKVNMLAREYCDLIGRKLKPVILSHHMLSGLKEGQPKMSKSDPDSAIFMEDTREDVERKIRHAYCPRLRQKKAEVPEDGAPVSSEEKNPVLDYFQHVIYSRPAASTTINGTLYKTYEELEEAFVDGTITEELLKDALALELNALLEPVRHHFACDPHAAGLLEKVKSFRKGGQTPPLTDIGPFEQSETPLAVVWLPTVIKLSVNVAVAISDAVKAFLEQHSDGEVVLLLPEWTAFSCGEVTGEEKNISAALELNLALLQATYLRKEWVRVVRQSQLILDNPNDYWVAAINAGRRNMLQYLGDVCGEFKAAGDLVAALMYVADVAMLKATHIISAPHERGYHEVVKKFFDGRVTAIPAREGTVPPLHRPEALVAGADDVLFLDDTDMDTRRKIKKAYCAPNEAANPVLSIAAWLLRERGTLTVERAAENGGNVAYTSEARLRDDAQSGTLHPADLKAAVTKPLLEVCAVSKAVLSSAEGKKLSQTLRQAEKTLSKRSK
# [8] = biological target: T4, Tyrosyl-tRNA synthetase, putative (Trypanosoma cruzi (strain CL Brener)); test: Trypanosoma cruzi tyrosyl tRNA synthetase (TcYRS) SOP; assay type: functional; conditions: 30 µM
# [9] = biological target: Chromo domain-containing protein 1 (Saccharomyces cerevisiae (strain ATCC 204508 / S288c) (Baker's yeast)) (UniProt P32657); test: ScCHD-1 Enzyme Inhibition Assay; assay type: functional; conditions: 30 µM; note: in the data most compounds retested in dose-response had high values
# Chromo domain-containing protein 1 (Saccharomyces cerevisiae (strain ATCC 204508 / S288c) (Baker's yeast)), sequence (P32657 whole entry, the tested form may be a part): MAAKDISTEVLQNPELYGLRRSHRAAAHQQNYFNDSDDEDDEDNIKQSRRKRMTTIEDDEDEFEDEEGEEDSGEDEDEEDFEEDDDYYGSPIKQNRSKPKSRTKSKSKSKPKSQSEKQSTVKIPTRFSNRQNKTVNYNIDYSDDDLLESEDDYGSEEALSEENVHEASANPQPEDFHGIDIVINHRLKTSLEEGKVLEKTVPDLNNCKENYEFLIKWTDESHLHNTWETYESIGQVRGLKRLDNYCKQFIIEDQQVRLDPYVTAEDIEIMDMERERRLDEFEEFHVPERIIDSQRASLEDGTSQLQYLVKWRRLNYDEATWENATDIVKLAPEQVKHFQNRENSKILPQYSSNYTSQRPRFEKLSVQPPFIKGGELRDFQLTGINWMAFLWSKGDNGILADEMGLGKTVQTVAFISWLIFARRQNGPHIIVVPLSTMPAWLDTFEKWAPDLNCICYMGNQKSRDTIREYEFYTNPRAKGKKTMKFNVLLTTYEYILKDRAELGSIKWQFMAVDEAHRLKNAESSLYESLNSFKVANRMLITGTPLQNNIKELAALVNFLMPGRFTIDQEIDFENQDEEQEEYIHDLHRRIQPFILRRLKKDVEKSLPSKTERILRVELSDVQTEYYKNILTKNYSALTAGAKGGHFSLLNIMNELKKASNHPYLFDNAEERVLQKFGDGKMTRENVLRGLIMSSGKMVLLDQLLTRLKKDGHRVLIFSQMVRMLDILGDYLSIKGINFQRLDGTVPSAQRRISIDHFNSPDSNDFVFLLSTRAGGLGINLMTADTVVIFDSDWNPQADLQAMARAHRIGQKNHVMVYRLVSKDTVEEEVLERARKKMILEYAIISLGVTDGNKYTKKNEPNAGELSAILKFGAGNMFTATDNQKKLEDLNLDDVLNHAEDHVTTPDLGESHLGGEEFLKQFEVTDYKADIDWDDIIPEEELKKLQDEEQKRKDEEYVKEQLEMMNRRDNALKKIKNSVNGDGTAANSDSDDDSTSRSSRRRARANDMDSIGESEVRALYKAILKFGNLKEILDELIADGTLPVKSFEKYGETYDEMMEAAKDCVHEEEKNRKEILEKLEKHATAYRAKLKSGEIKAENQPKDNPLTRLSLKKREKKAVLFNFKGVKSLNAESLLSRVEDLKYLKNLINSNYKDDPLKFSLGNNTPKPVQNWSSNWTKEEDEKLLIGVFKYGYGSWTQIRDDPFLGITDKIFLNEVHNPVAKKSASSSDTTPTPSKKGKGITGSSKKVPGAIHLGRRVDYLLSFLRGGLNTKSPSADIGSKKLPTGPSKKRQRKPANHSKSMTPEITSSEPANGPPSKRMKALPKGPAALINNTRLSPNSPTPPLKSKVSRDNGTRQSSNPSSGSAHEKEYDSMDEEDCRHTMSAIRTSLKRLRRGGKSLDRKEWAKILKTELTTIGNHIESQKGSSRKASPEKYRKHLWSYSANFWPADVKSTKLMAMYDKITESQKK
Compound,Percent Effect [1],Percent Effect [2],Percent Effect [3],Percent Effect [4],Percent Effect (Trypanosoma cruzi),Percent Effect [5],Percent Effect [6],Percent Effect (Homo sapiens),Percent Effect [7],Percent Effect [8],Percent Effect [9]
CCc1nc2n(n1)CC(NCC(=O)Nc1nccs1)CC2 (stereo unspecified),-2.54%,-2.53%,-11.6%,-5.43%,-5.95%,-1.9%,-0.737%,15.1%,2.46%,-8.86%,-2.63%
CC(C)(C)c1nc(CN2CCC(c3nc4cc(Cl)ccc4o3)CC2)no1,0.762%,13.5%,3.19%,22.6%,7.92%,4.76%,7.76%,10.2%,2.65%,0%,-5.62%
CCc1nc(CN(C)CC2CCN(CCO)CC2)no1,0.69%,2.7%,-8.99%,9.52%,6.56%,10%,-1.55%,-14.8%,2.65%,9.76%,-0.692%
CCN(Cc1ccco1)C(=O)c1cc(OC)c2c(c1)OCCO2,-1.97%,-2.63%,6.68%,5.11%,-0.487%,3.55%,9.88%,-7.24%,0%,2.6%,-1.38%
COCCN1CCC2(CC1)CN(C(=O)N(C)C)c1ccc(C)cc12,-5.7%,5.41%,-1.76%,-3.94%,-3.62%,2.23%,6.83%,12.1%,0%,5.13%,0.0767%
O=C(c1cnc(C2CC2)s1)N1CCCC(n2cccn2)C1 (stereo unspecified),-2.59%,8.11%,-1.44%,-0.959%,-7.26%,-5.61%,1.26%,21%,6.4%,11.1%,-5.53%
CCCS(=O)(=O)N1CCC2(CN(c3ccsc3)C(=O)CN2C)C1 (stereo unspecified),-3.95%,8.11%,-1%,-0.171%,2.34%,5.83%,10.6%,-4.15%,9.9%,6.1%,-1.58%
COc1ccccc1S(=O)(=O)Nc1ccc2c(C(=O)O)c[nH]c2c1,-5.95%,-10.4%,-64.6%,10.9%,8.05%,-4.98%,8.28%,14.3%,0%,12.2%,-7.94%
N#CCSCCCN1CCN(C(=O)c2ccc(Cl)cc2)CC1,-6.76%,-8.22%,6.65%,-5.18%,-3.37%,-25.9%,-2.83%,4.5%,-2.08%,-3.7%,7.74%
Cc1nn(C)c(C)c1C1COCCN1C(=O)c1ccccc1 (stereo unspecified),-2.83%,5.2%,-2.73%,2.06%,6.74%,3.2%,-1.01%,7.76%,2.91%,12.2%,11.3%
COc1ccc2c(c1)C1(CCN(Cc3ccncc3)CC1)N(C)CC2,-3.01%,7.79%,2.38%,7.8%,-3.06%,0.645%,14.4%,-6.76%,0%,3.85%,-8.34%
Cc1cccc(COC[C@H]2CC[C@H]3[C@H](CCN3C(=O)CC3CC3)O2)n1,-5.92%,10.7%,7.31%,-1.34%,-1.57%,5.36%,6.96%,15.9%,7.45%,19.2%,-5.1%
CC(O)CN1CCN(C(=O)c2ccc(N(C)C)nc2)CC1 (stereo unspecified),-1.4%,33.8%,-9.23%,0.151%,4.68%,0%,11%,8.66%,7.77%,9.76%,-4.89%
CCn1cnnc1CNC(=O)c1ccc(Cl)cc1F,-2.15%,16.5%,-1.73%,3.58%,0.103%,-6.24%,16.6%,5.91%,9.38%,17.7%,-13.8%
Cc1csc(N2CCN(C(=O)CCc3ccccn3)CC2)n1,-1.62%,13.5%,-16%,7.95%,3.87%,-12.8%,10.8%,6.58%,10.3%,25.9%,-12.7%
CCN(CCC(F)(F)F)C(=O)Nc1cccc(N2CCOCC2)c1,-2.27%,5.41%,-8.53%,14.9%,2.12%,-2.38%,5.52%,16.4%,2.65%,7.32%,-3.36%
